Compound activity from PubChem.
Most compounds without a hit are left out; they make up all but 1.2% or so of the library.
gsp antagonist = gsp mutant antagonism; AID 624288; Potency, µM (highest dose often 76.9 µM), usual class: inhibitors; gsp-mutant cells, cAMP HTRF, 30 min; 340,000 tested, 0.4% active; calls by dose curve; cell line not stated here;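 also: intracellular cAMP measured with PDE inhibitor Ro 20-1724 present during compound exposure; nearly all actives have a fitted effect of over 65% in size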
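Cells, 2000/well, grown 16–24 h in DMEM 10% FBS with 0.5 mg/ml G418, then compounds plus […] (300 uM addition stock), 30 min at 37C. cAMP read by HTRF (cAMP-d2 and anti-cAMP antibody-K in lysis buffer) after 30 min RT.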
pAkt inh = Akt phosphorylation inhibition. AID 651550. 360,000 tested, 0.32% active. activity change, % for hits at 50 µM. Neuro2A IGF-stimulated pAkt S473 HTRF, 20 min; stronger effect = lower value; in the data active = activity change below about -80%; inconclusive = mostly about -51% to -80%
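Single-point screen (50 µM final compound) in Neuro2A cells stimulated 20 min with 6 nM IGF at 37 deg C. After lysis, Ser473-phosphorylated Akt read by HTRF (ex 330 nm, em 615/665 nm) as the 665/615 ratio.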
RXFP1 ag = activates the human relaxin receptor RXFP1. HEK293T-RXFP1 cAMP TR-FRET, 30 min; response scale: percent of porcine relaxin response, buffer zero. 370,000 tested, 0.3% active. AID 2676. Potency, µM (top dose mostly 57.5 µM), actives largely listed as activators; active = well fitted activation curve with a large enough effect; inconclusive = small, poorly fitted or top-dose-only effect; also: nearly all actives have a fitted effect of over 60% in size
Target sequence (Q9HBX9 whole entry, looked up): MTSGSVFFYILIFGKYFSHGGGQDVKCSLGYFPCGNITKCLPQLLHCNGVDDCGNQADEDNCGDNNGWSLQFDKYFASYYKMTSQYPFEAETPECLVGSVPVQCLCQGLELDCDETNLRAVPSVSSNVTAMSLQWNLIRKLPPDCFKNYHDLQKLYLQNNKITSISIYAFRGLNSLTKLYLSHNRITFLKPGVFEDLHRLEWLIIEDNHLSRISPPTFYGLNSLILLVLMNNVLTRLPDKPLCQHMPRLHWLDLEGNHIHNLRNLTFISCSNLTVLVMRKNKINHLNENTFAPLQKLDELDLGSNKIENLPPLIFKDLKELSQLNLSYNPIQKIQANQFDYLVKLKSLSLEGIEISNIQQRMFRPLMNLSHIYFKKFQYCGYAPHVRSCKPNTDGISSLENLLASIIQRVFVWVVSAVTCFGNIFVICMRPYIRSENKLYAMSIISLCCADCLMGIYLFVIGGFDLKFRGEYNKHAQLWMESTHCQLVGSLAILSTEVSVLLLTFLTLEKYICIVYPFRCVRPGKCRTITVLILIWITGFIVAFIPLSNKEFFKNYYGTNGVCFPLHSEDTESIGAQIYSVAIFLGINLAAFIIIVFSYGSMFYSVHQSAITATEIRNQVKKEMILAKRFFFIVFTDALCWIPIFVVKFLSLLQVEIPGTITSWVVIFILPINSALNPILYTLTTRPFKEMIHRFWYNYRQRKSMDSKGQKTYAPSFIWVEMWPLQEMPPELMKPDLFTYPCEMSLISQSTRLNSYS
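HEK293T cells stably expressing RXFP1 were pretreated with the PDE4 inhibitor Ro 20174, exposed to compounds for 30 min at 37C, lysed, and cAMP was read by TR-FRET. Data normalized to buffer (basal) and 29 nM porcine relaxin (100%).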
RXFP1 antagonist = antagonists of human relaxin receptor RXFP1. Q9HBX9. HEK293-RXFP1, relaxin-stimulated cAMP HTRF, 30 min; stronger effect = lower value. activity change, negative = inhibition, % at 57.5 µM. 350,000 tested, 0.59% active;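 active = activity change of -60% or lower, but not beyond a set lower limit; inconclusive = change between -60% and -40%, or beyond the set limit; inactive = change above -40%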
gsp agonist = gsp mutant agonism. gsp mutant cells, cAMP HTRF, 30 min. Potency, µM (top dose mostly 76.9 µM), hits mostly activators. 340,000 tested, 0.13% active. AID 624287; active = well fitted activation curve with a large enough effect; inconclusive = small, poorly fitted or top-dose-only effect, or another doubt; inactive = no such curve, though single readings can be large or run the other way; cell line not stated here;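 also: phosphodiesterase inhibitor Ro 20-1724 added with compounds to block cAMP breakdown; nearly all actives have a fitted effect of over 60% in size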
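Cells in DMEM/10% FBS with G418 were pretreated with compounds in DMSO plus […] (300 uM stock) for 30 min at 37C. cAMP was measured by HTRF (cAMP-d2 plus anti-cAMP antibody-K) after 30 min at room temperature.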
Numbers stand for hits; - = inactive; ? = inconclusive; . = no result given; [ ] = dose if it differs, or a comment.

SMILES	gsp antagonist	pAkt inh	RXFP1 ag	RXFP1 antagonist	gsp agonist
COc1cccc(Cn2ncc3c4sc(B(O)O)cc4n(C)c3c2=O)c1	.	.	-	.	.
Cc1csc(NC(=O)CSc2nnnn2C)n1	-	-117%	-	-	-
CN1CCN(CCOC2Cc3ccccc3Sc3ccc(Cl)cc32)CC1 (centres undefined)	-	-	-	-70	-
O=S(=O)(NCC(c1ccco1)S(=O)(=O)c1ccccc1)c1cc(F)ccc1F (centres undefined)	.	.	-	-	.
COc1cc(OC)cc(-c2nnc(SCC(=O)N3CCCc4ccccc43)o2)c1	-[15.4 µM]	-116%	-	-	-
NC1(c2ccc(-c3nc4ccn5c(=O)[nH]nc5c4cc3-c3ccccc3)cc2)CCC1	.	.	.	-62.0	.
Cc1nc(-c2c(C(F)(F)F)noc2-c2ccc(O)cc2O)cs1	-	-	-	-	-
CC1(C)Cc2ccccc2-c2c1c(=O)n(Cc1ccccc1)c1nnnn21	-	-	-	-	?
CC(C)C(=O)N1CCN(c2ccc(NC(=O)COc3ccccc3[N+](=O)[O-])cc2)CC1	28.2µM	-	-	-	-
CN1CCCN(C2C3CC4CC(C3)CC2C4)CC1 (centres undefined)	-	-121%	-	-	-
COC(=O)c1ccc(CSc2c(C(C)C)cnc3c2c(=O)n(C)c(=O)n3C)cc1	.	.	-	-	.
COc1cc(-n2c(C)nc3cc(C(=O)NCC4CCCO4)ccc32)cc(OC)c1OC (centres undefined)	-	-	-	-	?
CCC(=O)NC(c1ccc(Cl)cc1Cl)c1ccc2cccnc2c1O (centres undefined)	-	-	-	-98	-
O=C(O)CSc1ccc2ccccc2n1	-	-	?	-	?
O=C1CC(NCc2ccc3c(c2)OCO3)C(=O)N1Cc1ccc2c(c1)OCO2 (centres undefined)	28.2µM	-	-	-	-
CCn1c(SCC(=O)NC2CCCCC2)nnc1-c1cccs1	-	-98%	-	-	?
COc1ccc(-n2c(SCC(=O)Nc3cccc4ccccc34)nc(O)cc2=O)cc1	-	-	-	-66	-[15.4 µM]
COc1ccccc1/C=C1\SC(=S)N(NS(=O)(=O)c2ccc(C)cc2)C1=O	?	-	-	-	?
O=C(O)c1ccc2nc(-c3ccco3)c(-c3ccco3)nc2c1	-	-	-	?	3.55µM
Cc1ccc(C(CC(=O)Nc2ccc(C)cc2C)N2Cc3ccccc3C2=O)cc1 (centres undefined)	.	.	-	.	.
CCOC(=O)C1=C(CC)Nc2ccccc2N=C1NC(=O)CCNC(C)=O	-	-	-	-75	-[15.4 µM]
Nc1sc2c(c1C(=O)NC1CCS(=O)(=O)C1)CCC2 (centres undefined)	-	-130%	-	-	-
C=CCSc1nnc(NC(=O)c2cccc(S(=O)(=O)N(C)c3ccccc3)c2)s1	40µM	-	-	-	-
Cc1cc(C)c2sc(N(CCCN(C)C)C(=O)c3ccc(S(=O)(=O)N(C)C4CCCCC4)cc3)nc2c1	-	-	-	-84	-[15.4 µM]
CC(C)(Oc1ccc(Cl)cc1)C(=O)Nc1nnc2n1CCS2	.	.	-	.	.
SMILES	gsp antagonist	pAkt inh	RXFP1 ag	RXFP1 antagonist	gsp agonist
CCN(CC)S(=O)(=O)c1ccc2c(c1)N(CC(=O)Nc1ccc(F)cc1F)C(=O)C1CCCN21 (centres undefined)	.	.	-	-	.
COc1ccc(-c2nc(SCC(=O)c3ccc(OC)c(Br)c3)n[nH]2)cc1	.	.	-	-	.
O=C(O)c1cc(-c2ccc(Br)s2)nc2ccccc12	-	-	2.82µM	-	?
O=C(NCc1ccc(Cl)cc1)C1CCN(S(=O)(=O)c2ccc(N3CCCC3=O)cc2)CC1	-	-	-	-66	-
COc1ccccc1CNC(=O)c1c2c(nc3ccccc13)C(=O)N(C1CCCCC1)C2	.	.	-	-	.
Cc1nc(NC(=O)CSc2nnnn2C)sc1C	-	-	-	-	-
CCC(=O)N1CCc2cc(S(=O)(=O)N(C)c3ccc(OC)cc3OC)ccc21	-	-	-	-	-
CCn1c2ccccc2c2cc(/C=N/n3cn[nH]c3=S)ccc21	?	-	-	-	-
CC(C)c1ccc(NC(=O)CN2C(=O)COc3ccc(S(=O)(=O)N4CCCCC4)cc32)cc1	.	.	-	-	.
O=C(CCn1ccc2cc(S(=O)(=O)N3CCCC3)ccc21)NCc1cccc(Br)c1	.	.	-	-	.
